JMJD2A Tudor inh: inhibitors of human JMJD2A Tudor domain | O75164 | AlphaScreen JMJD2A-Tudor / H3K4me3 peptide binding | Potency, µM (doses to about 114 µM), for the others: top-dose activity change, negative = inhibition, most hits filed as inhibitors | actives 4.4% (n = 390,000); also: % is scaled to controls: 0 for no effect and ±100 for the full control effect; nearly all actives have a fitted effect of over 50% in size
G9a inh: G9a (human) methyltransferase inhibition; Q96KQ7; G9a H3K9 monomethylation, AlphaScreen, 2 h; Potency, µM (series often up to 102 µM), without a hit: at the top dose activity, negative = inhibition, most hits filed as inhibitors; actives 8.8% (n = 350,000); also: % is scaled to controls: 0 for no effect and ±100 for the full control effect; nearly all actives have a fitted effect of over 75% in size
Target sequence (Q96KQ7 913-1193 limits assumed): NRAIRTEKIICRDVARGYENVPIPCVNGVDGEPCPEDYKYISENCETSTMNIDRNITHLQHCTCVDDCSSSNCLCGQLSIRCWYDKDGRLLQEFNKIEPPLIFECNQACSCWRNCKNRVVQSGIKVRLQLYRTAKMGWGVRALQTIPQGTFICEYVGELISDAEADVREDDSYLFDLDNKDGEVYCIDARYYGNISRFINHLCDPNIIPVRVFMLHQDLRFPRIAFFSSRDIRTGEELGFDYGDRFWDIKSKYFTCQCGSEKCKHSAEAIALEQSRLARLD
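Step 1: enzyme (final 20 nM) with compound, 15 min RT. Step 2: substrate peptide 500 nM and SAM 20 uM, 2 h RT. Step 3: anti-H3K9me1 antibody and AlphaScreen beads, 10 min, then plate read.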
GLS inh: glutaminase GLS (human) inhibition; O94925; GLS enzymatic activity, qHTS titration; Potency, µM (top dose mostly 45.5 µM), for the others: at the highest dose activity change, negative = inhibition, most hits filed as inhibitors; actives 0.21% (n = 410,000); also: % is scaled to controls: 0 for no effect and ±100 for the full control effect
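Human kidney-isoform GLS in 45 mM KH2PO4 pH 8.2, 0.02% Tween-20, with compound, started with 1mM L-Glutamine (added stock). Glutamate oxidase/HRP/Amplex red coupled fluorescence read at start and after 30 min at RT.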
BAZ2B inh: BAZ2B (human) inhibition; AID 504333; Q9UIF8; actives 4.4% (n = 360,000); AlphaScreen BAZ2B-H3K14Ac peptide displacement; Potency, µM (highest dose often 114 µM), for the others: top-dose activity change, negative = inhibition, usual class: inhibitors; also: % is scaled to controls: 0 for no effect and ±100 for the full control effect; nearly all actives have a fitted effect of over 60% in size
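Inhibition is scored as reduced AlphaScreen emission. The BAZ2B/b-H3(5-23)K14Ac complex (50 nM each) in PBS pH 7.4, 0.01% Tween-20 meets compound (up to 110 uM) for 30 min at RT before bead addition.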
HP1b binding inh: inhibitors of HP1-beta chromodomain binding to methylated histone tails | AlphaScreen HP1-beta / biotin-H3K9me3 peptide binding | Potency, µM (series often up to 114 µM), inactives show at the top dose activity change, negative = inhibition, actives largely listed as inhibitors | actives 0.56% (n = 390,000) | AID 540317; also: nearly all actives have a fitted effect of over 70% in size
Target sequence (P83916 whole entry, looked up): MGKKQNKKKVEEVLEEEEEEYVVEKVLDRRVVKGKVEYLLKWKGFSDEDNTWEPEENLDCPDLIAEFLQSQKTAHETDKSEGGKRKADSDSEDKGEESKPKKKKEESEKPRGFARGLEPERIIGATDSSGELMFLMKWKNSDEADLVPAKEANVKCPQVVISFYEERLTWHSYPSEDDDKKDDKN
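HP1-beta protein (50 nM final) preincubated 30 min at room temperature with biotinylated H3(1-18)K9me3 peptide (50 nM) in PBS pH 7.4, 0.01% Tween-20, then compound added for 30 min. AlphaScreen streptavidin donor/nickel chelate acceptor beads (10 ug/mL final), 30 min dark, luminescence read.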
Starred values were filed as active, the others as inactive; ? = inconclusive; · = not tested or not shown; ! = not active in a repeat; [ ] = remark or other dose. Only some compounds are listed: those with a hit (about 10% of all), similar ones and a draw of the others. Calls follow the shape of the dose curve; as a rule, active = well fitted curve in the direction sought with a large enough effect; inconclusive = small, poorly fitted or top-dose-only effect, or another doubt; inactive = no such curve, though single readings can be large; an effect the other way counts as inactive or inconclusive. Potency is read from the fitted curve at half-maximal effect.

SMILES	JMJD2A Tudor inh	G9a inh	GLS inh	BAZ2B inh	HP1b binding inh
NCCn1oc(=O)[nH]c1=O	·	39%[59 µM]	·	·	·
COc1ccccc1N1CCN(/N=C\c2sccc2C)CC1	?	16µM*	1%	13µM*	-25%
COc1cc(C(=O)Oc2c(OC)cc(C(=S)N3CCOCC3)cc2OC)cc(OC)c1OC	-28%	?	-3%	-33%	21%
CC1=NN(c2ccc(C)cc2)C(=O)/C1=C\C=C\c1ccccc1	4.5µM*	4.5µM*	-4%	2.5µM*	5.6µM*
Cc1ccc(-c2nnc(SCC(=O)Nc3cccnc3Cl)n2N)cc1	-5%	·	-6%	·	54%
O=C(N/N=C/c1c(O)ccc2ccccc12)c1ccc(CO)nc1	56µM*	56µM*	19%	3.2µM*	42%
COc1cc(/C=N/N2CCN(Cc3ccc(Cl)cc3)CC2)ccc1OC(C)=O	45µM*	·	0%	56µM*	?
CCN1CCN(c2cc(C)c3cc(NC(=O)/C=C/c4cccc(Cl)c4)ccc3n2)CC1	32µM*	11µM*	1%	?	-35%
CCOC(=O)C(=NCCOC)NNc1cc(Cl)ccc1Cl	?	40µM*	14%	?	15%
O=C(NCc1ccccc1)c1ccc(C(=O)N(C2CCCCC2)C2CCCCC2)cc1	-21%	?	-10%	-10%	4%
O=C(NCc1ccncc1)C1=NN(c2ccccc2)C(=O)CC1	-15%	25µM*	14%	-4%	44%
CNC1=C(N(C(C)=O)c2ccc(Br)cc2)C(=O)c2ccccc2C1=O	-23%	?	7%	?	-10%
Cc1ccc(NC(=O)C2CCCN(C(=O)c3cnn(-c4ccccc4)c3-n3cccc3)C2)cc1 (stereo not given)	-28%	-3%[59 µM]	2%	-1%	18%
O=C(Cn1c(=O)oc2ccccc21)Nc1ccc(S(=O)(=O)N2CCCCC2)cc1	6%	0%[12.7 µM]	0%	1%	24%
COc1ccc(CCN(C)Cc2cccc3ccccc23)cc1OC	-12%	16%[0.501 µM]	1%	-4%	36%
O=C(NCc1ccccc1)c1ccc2c(c1)OCCO2	-8%	16%[59 µM]	1%	-2%	21%
CCCn1nc(C(=O)N(C)CC(=O)Nc2ccc(OCC)c(OCC)c2)c2ccccc2c1=O	-12%	-2%[12.7 µM]	5%	-20%	10%
CCN1CCc2c(OCC(=O)Nc3ccc4c(c3)OCCO4)cccc2C1=O	·	-2%	·	-19%	·
COc1ccc(C(=O)Nc2nnc(S(=O)(=O)N3CCC(C)CC3)s2)cc1OC	?	13µM*!	22%	?	26%
COc1ccc(C(=O)Nc2nnc(S(=O)(=O)N3CCCCCC3)s2)cc1OC	-3%	?	19%	-4%	?
Nc1nc(CN2CCCCCC2)nc(Nc2ccc(F)cc2)n1	79µM*	10µM*	8%	7.1µM*	19%
COc1ccc2nc(-c3ccco3)c(-c3ccco3)nc2c1	?	?	6%	50µM*	-19%
Cn1c2ccccc2c2ccc3c(c21)C(=O)C=CC3=O	16µM*	·	35%	·	11µM*
O=S(=O)(c1ccc(F)cc1)N1CCC(N2CCCCCC2)CC1	?	?	27%	?	?
Cc1cccc(N2CC(C(=O)Nc3nnc(SCc4cccnc4)s3)CC2=O)c1 (stereo not given)	?	45µM*	-2%	-24%	7%
SMILES	JMJD2A Tudor inh	G9a inh	GLS inh	BAZ2B inh	HP1b binding inh
CC(=O)c1cccc(NC(=O)C2=CC(c3ccc(F)cc3)=NS(=O)(=O)N2C)c1	-5%	-2%[59 µM]	5%	4%	38%
O=c1c(-c2ccccc2)nc2cncnc2n1Cc1ccc(F)cc1	·	-6%[12.7 µM]	·	·	·
C/C(Cl)=C\Cn1c(O)c(N=NC(N)=S)c2cc(Br)ccc21	45µM*	·	3%	10µM*	?
O=S1(=O)N=C2CCCCCN2C(c2ccc(F)cc2)N1 (stereo not given)	-14%	3%	-6%	-14%	26%
Cc1ccc(OCc2nnc(SCC(=O)NC3CCCCC3)n2C)cc1	1%	2%[12.7 µM]	-5%	3%	32%
CC1(C)CC(=O)C(=CN2CCOCC2)C(=O)C1	1%	35µM*	19%	-34%	48%
Cc1ccc(NC(=O)CSc2nnc(-c3ccccc3C)o2)cc1C	1%[57.1 µM]	?	6%	-21%	13%
Cc1cc(C(C2C(=O)CC(C)(C)CC2=O)C2C(=O)CC(C)(C)CC2=O)cc(C)c1OC(F)F	-25%	32µM*	4%	-12%	4%
CC(=O)Nc1ccc(S(=O)(=O)NCc2ccncc2)cc1	-4%	6%[12.7 µM]	13%	?	30%
CN(Cc1ccccc1)CC(O)COc1ccc(CNCc2nccn2C)cc1 (stereo not given)	-15%[11.4 µM]	·	3%	56µM*	14%
COc1ccc(OC)c2sc(N(CCCN(C)C)C(=O)CCS(=O)(=O)c3ccccc3)nc12	-26%	20µM*	12%	-27%	10%
COc1ccccc1NC(=O)Cn1nc(-c2ccc3c(c2)OCCO3)ccc1=O	-19%	?	0%	-30%	41%
COc1ccccc1/C=C/C(=O)OCC(=O)NCc1ccco1	-31%	4%[59 µM]	-9%	?	-11%
Cc1ccc(S(=O)(=O)Nc2cccc(C(=O)NCC(c3ccco3)N3CCCCC3)c2)cc1F (stereo not given)	-27%	?	-1%	-6%	-9%
CC(C)c1ccc(NC2(C#N)C(=O)Nc3ccccc32)cc1 (stereo not given)	?	71µM*	3%	?	11%
C[C@H]1CN[C@@H](CCO)/C1=C\c1ccccc1	-15%	·	-1%	·	65%
O=C(N/N=C/c1ccccc1C(=O)O)c1cccc(S(=O)(=O)N2CCOCC2)c1	2%	19%[12.7 µM]	-6%	7%	36%
CCCCn1c(=O)c2c(nc3n2CCCN3Cc2ccccc2)n(C)c1=O	-31%	?	-1%	-28%	-10%
Cc1ccc(-n2c(O)c(/C=N/Nc3ccc(S(=O)(=O)N4CCOCC4)cc3[N+](=O)[O-])c3ccccc3c2=O)c(C)c1	28µM*	8.9µM*	9%	13µM*	4µM*
O=c1c(C(c2ccc(O)cc2)c2c(O)nc3n(c2=O)CCS3)c(O)nc2n1CCS2	45µM*	?	39%	?	8%
COc1cccc(N2CCN(C(=O)c3ccc4nc[nH]c4c3)CC2)c1	-34%	?	8%	-28%	20%
COc1ccc(N=c2oc3c(OC)cccc3cc2C(=O)NCc2ccco2)cc1OC	-30%	?	-2%	8%	10%
